This is an account of results in the supplement of paper PMC6555819.

Assay in all cases: PBM binding z-score (relative to random genomic background probes); higher = stronger binding; sequences stand for … in GC…GCGATTGACAGCGTAGAATGAAGG
In assay [1] the test system is FXR:RXRa (NR concentration 270 nM, RXRa partner concentration 90 nM). Summed up: (§1)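 Binding z-scores take random background probes as their reference. They come from custom Agilent 4×180K protein-binding microarrays incubated 1 h with ligand-free nuclear receptor dimers, with antibodies against each partner (one per run) detecting binding. Scanned fluorescence was regression-normalized.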

The subject of assay [2] is LXRa:RXRa (NR concentration 270 nM, RXRa partner concentration 90 nM). A digest of the protocol:
as §1

Assay [3] concerns LXRa homodimer (NR concentration 270 nM). A digest of the protocol:
as §1

The subject of assay [4] is LXRb:RXRa (NR concentration 270 nM, RXRa partner concentration 90 nM). A digest of the protocol: as §1
Assay [5] concerns LXRb homodimer (NR concentration 270 nM). Summed up:
as §1

In assay [6] the test system is PPARa:RXRa (NR concentration 270 nM, RXRa partner concentration 90 nM). A digest of the protocol: as §1
Assay [7] relates to PPARg:RXRa (NR concentration 180 nM, RXRa partner concentration 90 nM). A digest of the protocol:
as §1

In assay [8] the test system is PPARg:RXRa 270nM:90nM, anti-RXR (NR concentration 270 nM, RXRa partner concentration 90 nM). Summed up:
as §1

The subject of assay [9] is PPARg:RXRa 30nM:10nM, anti-RXR (NR concentration 30 nM, RXRa partner concentration 10 nM). A digest of the protocol: as §1
The test system of assay [10] is PPARg:RXRa 90nM:30nM, anti-RXR (NR concentration 90 nM, RXRa partner concentration 30 nM). Summed up:
as §1

The test system of assay [11] is PPARg:RXRa DBDmut IVT, anti-RXR (DBD mutation: RXRa K156A/R161A, NR concentration 270 nM, RXRa partner concentration 90 nM). A digest of the protocol:
as §1

The subject of assay [12] is PPARg:RXRa IVT, anti-PPARg (NR concentration 270 nM, RXRa partner concentration 90 nM). A digest of the protocol:
as §1

Assay [13] deals with PPARg DBDmut:RXRa IVT, anti-PPARg (DBD mutation: PPARg1 K132A/R137A, NR concentration 270 nM, RXRa partner concentration 90 nM). Summed up: as §1
Assay [14] concerns PPARg DBDmut IVT, anti-PPARg (DBD mutation: PPARg1 K132A/R137A, NR concentration 270 nM). Summed up: as §1
The test system of assay [15] is PPARg homodimer (NR concentration 180 nM). A digest of the protocol: as §1
In assay [16] the test system is PXR:RXRa (NR concentration 270 nM, RXRa partner concentration 90 nM). Summed up: as §1
The subject of assay [17] is PXR homodimer (NR concentration 270 nM). Summed up:
as §1

For assay [18], the system named is RARa:RXR (NR concentration 270 nM, RXRa partner concentration 90 nM). Summed up: as §1
The test system of assay [19] is RARa homodimer (NR concentration 270 nM). Summed up: as §1
Assay [20] has as its system RARb:RXRa (NR concentration 270 nM, RXRa partner concentration 90 nM). Summed up: as §1

With GCAGACAGGTGAATCGCAGGTAACTCAGGGTGGC, the PBM binding z-score is -0.281 in assay [1]; -0.0182 in assay [2]; -0.726 in assay [3]; -0.203 in assay [4]; -1.12 in assay [5]; 0.748 in [6]. Also, the PBM binding z-score in [7] is 0.386; in [8], -0.0895; in [9], -0.47; in assay [10], -0.296; in assay [11], 0.726; in [12], 0.657. Moreover, the PBM binding z-score in assay [13] is -0.695; in assay [14] it was -0.904; in [15], -0.727; in assay [16] it was -0.313; in assay [17], -0.959; in assay [18], 0.0382. For the same sequence, the PBM binding z-score in assay [19] is -0.689; in assay [20], 0.443.
For the sequence ATCCCTAGGTAACCAAGTTCAGTGAATGCCGAAC, the PBM binding z-score in assay [1] was determined as 0.476; in assay [2] it was 1.09; in assay [3] it was 1.1; in assay [4] it was 0.956; in [5], 0.382; in [6], 0.985. For the same sequence, the PBM binding z-score was 0.276 in assay [7]; 0.246 in assay [8]; -0.161 in [9]; -0.0393 in [10]; -0.197 in assay [11]; 0.606 in assay [12]. Also, the PBM binding z-score in assay [13] was -0.0937; in assay [14], 0.0123; in [15], 0.495; in assay [16] it was 2.03; in assay [17] it was 1.88; in assay [18], 0.847. The PBM binding z-score was found to be 0.816 in assay [19] and 1.25 in assay [20].
With GCTAGCAGGCCATTTAGGTCACTCAATGACGGGC, the PBM binding z-score in assay [1] was 0.265; in assay [2], -0.00867; in assay [3], -0.241; in assay [4] it was -0.158; in [5], -1.25; in assay [6], 1.67. Further, the PBM binding z-score in assay [7] was 0.871; in [8] it was 0.498; in [9], -0.134; in [10], 0.454; in assay [11], 1.71; in assay [12], 2.41. Also, the PBM binding z-score was -0.196 in assay [13]; -1.01 in assay [14]; -0.0591 in assay [15]; 0.564 in assay [16]; 0.12 in assay [17]; 0.658 in assay [18]. The figures for the PBM binding z-score in assay [19] and in assay [20] were -0.306 and 1.8, respectively.
On to TGAATAAGGTTATAAGATCAGGGAACGTTGCAAA, for which the PBM binding z-score in [1] was 1.45; in assay [2], 1.38; in assay [3], 0.228; in [4] it was 1.24; in assay [5] it was -0.00633; in [6], 2.31. The PBM binding z-score in [7] was 0.925; in assay [8] it was 1.57; in [9], 1.06; in [10], 1.53; in assay [11], 0.667; in [12], 1.08. Moreover, the PBM binding z-score in assay [13] is 1.27; in assay [14], 0.778; in assay [15], 0.811; in assay [16] it was 0.858; in assay [17], -0.117; in assay [18], 1.6. Further, the results for the PBM binding z-score in assay [19] and in assay [20] were 0.729 and 1.67, respectively.
On to CCAACTGGGCCAAGGTCATTGATCAGTCAAAGCA, for which the PBM binding z-score is 2.96 in assay [1]; 2.9 in assay [2]; 0.591 in [3]; 2.91 in [4]; -0.522 in [5]; 4.3 in [6]. In addition, the PBM binding z-score in assay [7] worked out at 4.16; in assay [8], 4.06; in [9], 1.82; in assay [10], 3.3; in assay [11], 4.04; in [12], 4.58. For the same sequence, the PBM binding z-score in [13] was -0.617; in [14], -0.824; in [15] it was 1.58; in [16] it was 3.11; in assay [17], 0.914; in assay [18] it was 3.22. Besides, the PBM binding z-score in assay [19] was 0.0494; in [20] it was 3.39.
Regarding CCTACTGAGCCACGAAAGGTCATTGATTCAGTGA, the PBM binding z-score in assay [1] stood at 3.68; in assay [2] it was 5.05; in assay [3], 5.31; in [4] it was 4.22; in [5], 1.09; in [6], 4.21. Moreover, the PBM binding z-score was determined as 1.27 in assay [7]; 2.77 in assay [8]; 0.973 in [9]; 1.93 in assay [10]; 0.983 in assay [11]; 1.29 in assay [12]. The PBM binding z-score in assay [13] was -0.156; in [14], 0.271; in assay [15] it was 3.9; in [16], 5.33; in [17], 2.61; in [18], 5.69. Further, the figures for the PBM binding z-score in assay [19] and in [20] were 3.37 and 3.95, respectively.
